Each structure is given as a SMILES string. Inconclusive results are not listed. Unmarked numbers belong to inactive results. The call rests on the fitted dose curve; in most records, active means well fitted inhibition curve with a large enough effect; inconclusive means small, poorly fitted or top-dose-only effect; inactive means no such curve, though single readings can be large or run the other way.

23 compounds from PubChem BioAssay (NCATS) can be followed below.
On the % scale 0 is the no-effect control and ±100 the full control effect.

Sequence of Thioredoxin reductase 1, cytoplasmic (Rattus norvegicus) (O89049 whole entry, looked up): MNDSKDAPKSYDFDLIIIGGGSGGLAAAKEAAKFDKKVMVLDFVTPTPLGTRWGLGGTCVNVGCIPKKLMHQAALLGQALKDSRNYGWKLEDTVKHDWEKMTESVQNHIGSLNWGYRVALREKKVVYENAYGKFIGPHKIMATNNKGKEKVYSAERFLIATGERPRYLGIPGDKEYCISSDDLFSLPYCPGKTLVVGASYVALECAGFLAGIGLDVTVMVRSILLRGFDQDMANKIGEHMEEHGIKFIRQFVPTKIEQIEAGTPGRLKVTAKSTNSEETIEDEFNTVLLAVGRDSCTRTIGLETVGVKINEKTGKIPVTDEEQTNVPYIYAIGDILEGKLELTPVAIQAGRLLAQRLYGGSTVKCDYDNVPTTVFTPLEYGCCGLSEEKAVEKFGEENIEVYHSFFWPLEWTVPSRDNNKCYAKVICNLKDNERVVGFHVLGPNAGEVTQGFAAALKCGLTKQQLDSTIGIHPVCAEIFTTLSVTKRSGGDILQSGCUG

This test addresses Thioredoxin reductase 1, cytoplasmic (Rattus norvegicus) (UniProt O89049). The test is described as follows: qHTS Assay for Inhibitors of Mammalian Selenoprotein Thioredoxin Reductase 1 (TrxR1) (AID 488773). Further: nearly all actives have a fitted effect of over 40% in size. The note with it: purified TrxR1 enzyme activity; series mostly up to 57.1 µM; activity change, negative = inhibition: at the top concentration. From the text:
The selenoprotein thioredoxin reductase (TrxR; EC 1.8.1.9) is a FAD containing homodimeric pyridine nucleotide-disulfide oxidoreductase with many cellular roles. Together with NADPH and its prime substrate thioredoxin (Trx), the enzyme forms the core of the Trx system. The mammalian Trx system exerts a wide spectrum of functions including redox regulation, antioxidant defense, regulation of transcription factors as well as support of cell growth and replication. Many of these functions involve the reduction of Trx, which may subsequently reduce a number of different substrates including ribonucleotide reductase, peroxiredoxins or NFkB. Mammalian TrxR itself also has a broad substrate specificity, reducing both protein and non-protein substrates, including low molecular weight compounds such as dehydroascorbate, lipoic acid, ubiquinone, and juglone. In addition, several drugs in clinical use for anticancer treatment are indeed known to target TrxR1.
This BioAssay is a validation of an NADPH fluorescence-based, dual-purpose qHTS rTrxR1 assay designed to find potential inhibitors and substrates of rTrxR1. For this particular BioAssay, actives are potential inhibitors. See related BioAssay for substrate data deposition.
Assay protocol: 2 uL of reagents (buffer in column 4 as negative control and 90 nM rTrxR1 in columns 1-3 and 5-48) were dispensed into Greiner black solid-bottom 1,536-well assay plates, followed by 1 uL of NADPH (400 uM final concentration) to each well. The plates were centrifuged at 1000 rpm for 15 seconds and subsequently incubated for 5 min at room temperature (~22 deg C) to allow for rTrxR1 reduction. Compounds (23 nL) were then transferred via Kalypsys pin tool equipped with 1536-pin array (10 nL slotted pins, V&P Scientific, San Diego, CA). In addition, a duplicate 2-fold serial dilution of the control compounds auranofin, a known gold-based TrxR1 inhibitor, and juglone (5-hydroxy-1,4-naphthoquinone), a natural TrxR1 substrate, were pin-transferred to columns 2 and 3, respectively. After incubation for 15 min at room temperature (~22 deg C), 1 uL of selenite (400 uM final concentration) were dispensed to each well. The plate was immediately transferred to a ViewLux high-throughput CCD imager (PerkinElmer), wherein kinetic measurements of NADPH fluorescence (Ex 340 nm, Em 450 nm) were acquired (8 minute kinetic read, see Table 1). Read 1 was utilized to assess the capacity of a compound to serve as an rTrxR1 substrate, i.e. a decrease in NADPH fluorescence compared to the no-compound background is an indication of a substrate behavior for that particular compound. For inhibitory activity of a compound, delta values, computed as the difference in fluorescence intensity between the first and last reads of an 8-minute time kinetic window, were used. All reagents were diluted in an assay buffer consisting of 50 mM Tris-HCl, pH 7.5, 2 mM EDTA, and 0.01% Tween-20.
Throughout the screen, reagent bottle and all liquid lines were made light-tight to minimize reagent degradation. All screening operations were performed on a fully integrated robotic system (Kalypsys, San Diego, CA) containing one RX-130 and two RX-90 anthropomorphic robotic arms (Staubli, Duncan, SC). Library plates were screened starting from the lowest and proceeding to the highest concentration, and a 'double-pinning' step of the highest concentration was required to access higher concentrations of compounds. Vehicle-only plates, with DMSO being pin-transferred to the columns 5-48, were inserted uniformly at the beginning and the end of each library in order to monitor and record any shifts in the background, which can be affected by reagent dispensers or loss in enzyme activity over time. Screening data were corrected, normalized, and concentration-effect relationships were derived by using publicly-available curve fitting algorithms developed in-house (http://ncgc.nih.gov/pub/openhts).
Turning to `C[C@@H]1C(=O)NC2=Nc3cccc(Cl)c3CN21`, the “activity change, negative = inhibition” value is 3.6%.
As for `COc1cc(NS(C)(=O)=O)ccc1Nc1c2ccccc2nc2ccccc12`, the “activity change, negative = inhibition” value is 31%.
For `CC1(C)CCC(NC(=O)[C@@H](N)CCC(=O)O)CC1`, the “activity change, negative = inhibition” value is 0.0697%.
Turning to `CC(CCc1ccccc1)NCC(O)c1ccc(O)c(C(N)=O)c1` (stereo not drawn), the “activity change, negative = inhibition” value is -8.77%.
Turning to `C1CCc2nnnn2CC1`, the “activity change, negative = inhibition” value is 3.83%.
As for `C[C@]12CC[C@@H]3c4ccc(O)cc4CC[C@H]3[C@@H]1CC[C@@H]2O`, the “activity change, negative = inhibition” value was 6.77%.
As for `CC(=O)O[C@H]1C[C@@H]2CC[C@@H]3[C@H](CC[C@@]4(C)[C@H]3C[C@H]([N+]3(C)CCCCC3)[C@@H]4OC(C)=O)[C@@]2(C)C[C@@H]1[N+]1(C)CCCCC1`, the “activity change, negative = inhibition” value is -6.38%.
On to `COC(=O)[C@H]1[C@H]2C[C@H]3c4[nH]c5ccccc5c4CCN3C[C@H]2CC[C@@H]1O`, for which the “activity change, negative = inhibition” value is 0.977%.
As for `CC(C)COC(=O)OCN1C(=O)CN(CCN2CC(=O)N(COC(=O)OCC(C)C)C(=O)C2)CC1=O`, the “activity change, negative = inhibition” value was -16%.
Regarding `N[C@H](CO)C(=O)O`, the “activity change, negative = inhibition” value was -8.14%.
For the compound `Oc1ccc(O)cc1`, the “activity change, negative = inhibition” value is -18.2%.
On to `N[C@@H](Cc1cnc[nH]1)C(=O)O`, for which the “activity change, negative = inhibition” value was -6.63%.
On to `C[N+]1(CCCCC[N+]2(C)CCCC2)CCCC1`, for which the “activity change, negative = inhibition” value was 2.41%.
Turning to `CN1C2CCC1CC(OC(=O)c1c[nH]c3ccccc13)C2` (stereo not drawn), the “activity change, negative = inhibition” value was -8.37%.
Next, `O=C1CCC(c2ccc(-n3ccnc3)cc2)=NN1`: -3.96%; `CC[C@H](C)C(=O)O[C@H]1CCC=C2C=C[C@H](C)[C@H](CC[C@@H]3C[C@@H](O)CC(=O)O3)[C@H]21`: -19.3%; `CCCn1c(=O)[nH]c(=O)c2[nH]cnc21`: -19.1%.
Turning to `CNCCC=C1c2ccccc2CCc2ccccc21`, the “activity change, negative = inhibition” value was 6.86%.
Turning to `CCCC1O[C@@H]2C[C@H]3[C@@H]4CCC5=CC(=O)C=C[C@]5(C)[C@H]4[C@@H](O)C[C@]3(C)[C@]2(C(=O)CO)O1` (stereo partly drawn), the “activity change, negative = inhibition” value is -7.67%.
Take `Nc1cc(Cl)c(NC2=NCCN2)c(Cl)c1`: the “activity change, negative = inhibition” value is 8.55%.
Turning to `COc1cc2c(cc1O)CC[C@@H]1[C@@H]2CC[C@]2(C)[C@@H](O)CC[C@@H]12`, the “activity change, negative = inhibition” value was -8.27%.
As to `O=C(O)c1cc2cc(Cc3cccnc3)ccc2o1`, the “activity change, negative = inhibition” value is -11.9%.
For the compound `CC(C)C[C@H]1C(=O)N2CCC[C@H]2[C@]2(O)O[C@](NC(=O)[C@@H]3C=C4c5cccc6[nH]c(Br)c(c56)C[C@H]4N(C)C3)(C(C)C)C(=O)N12`, the “activity change, negative = inhibition” value was -15.2%.
